Assay results: PubChem BioAssay (NCI)
This is part of a sample that, as a whole, favours compounds with a hit. Of some 83,000 tested, about 20% had one in any assay.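 Growth was measured after 48 h exposure to one concentration of compound in 96-well plates. Values under 10 count as active.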 A number with no mark means an inactive call. Calls of active or inactive are those of the source.

Assays:
Test in all cases: NCI-60 one-dose screen, 48 h (100 = growth as untreated, 0 = no growth, -100 = all killed)
Conditions in all cases: 10 µM unless noted
HCT-15 colon = system: HCT-15 colon
HT29 colon = system: HT29 colon
SNB-75 CNS = system: SNB-75 CNS
SNB-19 CNS = system: SNB-19 CNS
U251 CNS = system: U251 CNS
PC-3 prostate = system: PC-3 prostate
SK-MEL-5 melanoma = system: SK-MEL-5 melanoma
UACC-62 melanoma = system: UACC-62 melanoma
LOX IMVI melanoma = system: LOX IMVI melanoma
SK-MEL-28 melanoma = system: SK-MEL-28 melanoma

SMILES | growth (HCT-15 colon) | growth (HT29 colon) | growth (SNB-75 CNS) | growth (SNB-19 CNS) | growth (U251 CNS) | growth (PC-3 prostate) | growth (SK-MEL-5 melanoma) | growth (UACC-62 melanoma) | growth (LOX IMVI melanoma) | growth (SK-MEL-28 melanoma)
COc1ccccc1CNCCCN1C(=O)c2ccc3c4c(ccc(c24)C1=O)C(=O)N(CCCNCCCCNCCCCN)C3=O | 30.6% | 1.62% (active) | -37.8% (active) | 4.86% (active) | 0.458% (active) | -12.5% (active) | -85% (active) | -75% (active) | -3.52% (active) | -13.9% (active)
COc1ccc(/C=C/C(=O)c2cccc(B(O)O)c2)cc1O | 12% | 69.5% | 9.35% (active) | 59.5% | 44.2% | 59.9% | 81.7% | 33.7% | 13.8% | 79.2%
C=C1C(=O)O[C@H]2[C@H]1CC/C(COC(=O)NCc1ccc(OC)cc1)=C\CC[C@@]1(C)O[C@@H]21 | 12.9% | -4.4% (active) | 96.4% | 61.7% | 67.4% | 52.9% | 87% | 27.5% | 13.9% | 51.2%
CN(C)c1ccc(-c2ccc(-c3ccc(C(=N)N)cn3)o2)cc1 | -46.6% (active) | -61.5% (active) | -85.6% (active) | 12.7% | -91.1% (active) | 7.95% (active) | -95.8% (active) | -97.9% (active) | -94.8% (active) | -79.6% (active)
CC(Cc1nnc(SCC(=O)Nc2ccc(I)cc2)n1N)c1ccccc1 (stereo not given) | 103% | 111% | 260% | 96.6% | 92.7% | 90.2% | 94.3% | 66.8% | 83.7% | 133%
Cc1cc2c(C(C)C)c(O)c(O)c(C=NCCCCCCC(=O)O)c2c(O)c1-c1c(C)cc2c(C(C)C)c(O)c(O)c(C=NCCCCCCC(=O)O)c2c1O | 16.1% | 19% | 50.1% | 21.8% | 14.3% | 18.4% | 30.2% | 28.7% | 4.47% (active) | 40.2%
CC1Cc2c(N(C)C)ncnc2N(C)c2ccc(O)cc21 (stereo not given) | 50.5% | 97.8% | 72.9% | 83.1% | 78.9% | 72.9% | 82.9% | 81.2% | 86.2% | 98.6%
O=C(O)C(=Cc1c2ccccc2cc2ccccc12)C(=O)O | 106% | 105% | 104% | 101% | 101% | 97.2% | 104% | 93.5% | 86.8% | 114%
CC(C)N(Cc1ccc(CN(C(=O)CCl)C(C)C)cc1)C(=O)CCl | 0.15% (active) | -49.7% (active) | -60.5% (active) | 63.2% | -41% (active) | 29.7% | 17.9% | 2.74% (active) | -61.2% (active) | 33.1%
COc1ccc(/C=C/c2nc(N3CCOCC3)c3nc(Cl)c(Cl)cc3n2)cc1OC | 97.5% | 97.4% | 88.3% | 102% | 103% | 102% | 103% | 101% | 97.2% | 109%
CCCCCCCCCCCCCCCCCCOc1cccc(CCOP(=O)(O)OCC[N+](C)(C)C)c1 | 87% | 73.7% | 83.1% | 83.6% | 67.7% | 2.55% (active) | 91.1% | 85.2% | 77.3% | 94.2%
C=CCc1cc(Cl)cc2c(OC(C)=O)c(C(C)=O)c(-c3ccccc3)nc12 | 108% | 112% | 85.6% | 112% | 105% | 96% | 105% | 101% | 97.3% | 116%
Cc1ccc(Nc2ncnc3c2sc2ncccc23)cc1 | 99.2% | 114% | 82.8% | 103% | 101% | 103% | 97% | 103% | 100% | 104%
Nc1ccccc1C#C/C=C\C#Cc1cccc(O)c1 | 44.1% | 76.2% | 42.8% | 88.4% | 43% | 64.2% | 34% | 23.8% | 45.8% | 81.7%
